# Source: PubChem (National Center for Advancing Translational Sciences (NCATS))
# An excerpt weighted towards active compounds, which were near 11% of everything screened.
# L3MBTL1 inh = blocks human L3MBTL1; Q9Y468; AID 485360; Potency, µM (top dose mostly 57.1 µM), for the others: at the highest dose activity, negative = inhibition, hits mostly inhibitors; 0.66% of 230,000 active; AlphaScreen L3MBTL1–H3K9me1 peptide binding; note: potency is the fitted concentration of half-maximal effect; % is set by controls: 0 for no effect and ±100 for the full control effect; nearly all actives have a fitted effect of over 60% in size
#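 L3MBTL1 (50 nM) pre-complexed 30 min with biotinylated H3(1-15)K9me1 peptide (75 nM), then compounds added for 30 min at room temperature; AlphaScreen streptavidin donor/nickel chelate acceptor beads (10 ug/mL final) read after 30 min dark incubation.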
# G9a block = inhibitors of human histone lysine methyltransferase G9a. Q96KQ7. Potency, µM (top dose mostly 102 µM), without a hit: at the highest dose activity, negative = inhibition, actives largely listed as inhibitors. G9a H3K9 monomethylation, AlphaScreen, 2 h. 8.8% of 350,000 active; note: potency is the fitted concentration of half-maximal effect; % is set by controls: 0 for no effect and ±100 for the full control effect; nearly all actives have a fitted effect of over 75% in size
# Target sequence (Q96KQ7 913-1193 limits assumed): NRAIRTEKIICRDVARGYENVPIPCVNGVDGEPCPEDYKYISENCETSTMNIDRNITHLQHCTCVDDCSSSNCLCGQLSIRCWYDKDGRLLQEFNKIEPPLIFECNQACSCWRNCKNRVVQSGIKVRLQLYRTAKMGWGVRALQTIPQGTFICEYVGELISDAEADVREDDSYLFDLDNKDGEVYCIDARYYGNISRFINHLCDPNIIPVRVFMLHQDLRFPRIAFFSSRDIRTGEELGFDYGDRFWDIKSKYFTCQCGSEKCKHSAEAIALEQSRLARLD
#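 Methyltransferase reactions run at room temperature for 2 h (20 nM enzyme, 500 nM biotin-H3K9 peptide, 20 uM SAM) after a 15 min compound preincubation; product detected by AlphaScreen beads and anti-H3K9me1 antibody.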
# PI5P4K alpha inh = PI5P4K alpha (human) kinase inhibition. P48426. 1.2% of 330,000 active. AID 652105. max response, %. PI5P4Kalpha enzyme, ADP-Glo luminescence, 60 min; stronger effect = lower value; active = max response of -50% or lower; inconclusive = between -30% and -50%; inactive = -30% or higher; note: value at the top dose of about 77 µM; % is set by controls: 0 for no effect and ±100 for the full control effect
#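 qHTS, 1536-well: enzyme/substrate mix, compound by pin tool, 5 microM ATP final; RT 60 min; ADP-Glo reagents 1 (45 min) then 2 (30 min); luminescence.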
# JMJD2A Tudor inh = inhibitors of human JMJD2A Tudor domain | O75164 | AlphaScreen JMJD2A-Tudor / H3K4me3 peptide binding | Potency, µM (top dose mostly 114 µM), for inactives: top-dose activity change, negative = inhibition, usual class: inhibitors | 4.4% of 390,000 active; note: potency is the fitted concentration of half-maximal effect; % is set by controls: 0 for no effect and ±100 for the full control effect; nearly all actives have a fitted effect of over 50% in size
# HP1b binding inh = HP1-beta chromodomain-methylated histone interaction inhibition; P83916; AlphaScreen HP1-beta / biotin-H3K9me3 peptide binding; Potency, µM (doses to about 114 µM), inactives show at the top dose activity change, negative = inhibition, usual class: inhibitors; 0.56% of 390,000 active; AID 540317; note: potency is the fitted concentration of half-maximal effect; nearly all actives have a fitted effect of over 70% in size
# Target sequence (P83916 whole entry, looked up): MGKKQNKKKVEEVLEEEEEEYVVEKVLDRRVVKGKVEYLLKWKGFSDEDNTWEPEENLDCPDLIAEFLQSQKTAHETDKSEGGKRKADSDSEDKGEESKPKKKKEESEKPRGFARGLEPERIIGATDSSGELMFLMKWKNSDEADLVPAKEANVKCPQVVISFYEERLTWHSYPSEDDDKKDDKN
#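 HP1-beta protein (50 nM final) preincubated 30 min at room temperature with biotinylated H3(1-18)K9me3 peptide (50 nM) in PBS pH 7.4, 0.01% Tween-20, then compound added for 30 min. AlphaScreen streptavidin donor/nickel chelate acceptor beads (10 ug/mL final), 30 min dark, luminescence read.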
# BAZ2B inh = BAZ2B (human) inhibition; Q9UIF8; AlphaScreen BAZ2B-H3K14Ac peptide displacement; Potency, µM (titrated, usually from 114 µM), without a hit: at the highest dose activity change, negative = inhibition, hits mostly inhibitors; 4.4% of 360,000 active; AID 504333; note: potency is the fitted concentration of half-maximal effect; % is set by controls: 0 for no effect and ±100 for the full control effect; nearly all actives have a fitted effect of over 60% in size
#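 Multi-concentration screen (max 110 uM) measuring displacement of acetylated histone H3 peptide from BAZ2B by AlphaScreen, using 50 nM protein, 50 nM peptide and 10 ug/mL streptavidin donor plus Ni-chelate acceptor beads.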
# * hit, by the source's call; ? = inconclusive; . = no result given; [ ] = another dose, or the depositor's remark. Unless noted, calls come from the whole dose curve; as a rule, active = well fitted inhibition curve with a large enough effect; inconclusive = small, poorly fitted or top-dose-only effect; inactive = no such curve, though single readings can be large or run the other way.
SMILES,L3MBTL1 inh,G9a block,PI5P4K alpha inh,JMJD2A Tudor inh,HP1b binding inh,BAZ2B inh
O=C(NCc1ccccn1)C(F)(F)C(F)(F)C(=O)NCc1ccccn1,-11.6%,?,1.8,-12.9%,51.6%,-0.9%
COc1ccc(S(=O)(=O)Nc2c(C(=O)O)[nH]c3ccc(OC)cc23)cc1,.,7.94µM*,-11.1,20µM*,-30.1%,?
CCOCCc1nn2c(=O)cc(COC(=O)c3ccc(NC(=O)C4CCCCC4)cc3)nc2s1,.,3.0%[59 µM],.,-31.5%,29.7%,-7.1%
NS(=O)(=O)c1ccc(Sc2nc3ccccc3s2)c([N+](=O)[O-])c1,.,44.7µM*,-15.3,?,-8.9%,-32.4%
COc1ccc([C@]23Cc4cc(OC)c(OC)cc4C(O2)c2c(cc(C)n(Cc4ccccc4)c2=O)O3)cc1,.,-4.2%[2.33 µM],.,.,.,11.2µM*
O=C1CNC(=O)/C(=C/c2cccs2)N1,-13.1%,-19.4%,1.3,-15.8%[57.1 µM],11.4%,-23.4%
CCOc1ccc(S(=O)(=O)c2cn(Cc3ccc(C)cc3)c3ccc(OC)cc3c2=O)cc1,.,1.4%[59 µM],.,-15.2%,29.7%,5.4%
CCOC(=O)N1CCN(S(=O)(=O)c2ccc3c4c(cccc24)C(=O)N3)CC1,.,-22.2%,-4.9,15.0%,61.9%,-0.1%
COc1ccc(C)cc1NC(=O)c1nnn(-c2c(C)cccc2C)c1C,.,-40.4%[59 µM],.,-7.9%,15.0%,-14.0%
Cc1ccc(NC(=O)c2cnn(-c3ccc(C)c(C)c3)c2C2CCN(C(=O)OC(C)(C)C)CC2)c(C)c1,.,13.4%[59 µM],.,-29.3%,51.6%,5.2%
N#CC1=CN(Cc2ccccc2)C=C(/C=N/Nc2ccccc2)C1,.,3.55µM*,-27.5,?,0.5%,-35.2%
CCOc1ccccc1NC(c1nnc(-c2ccccc2)o1)c1ccc(F)cc1Cl (configuration not stated),.,-4.4%[59 µM],.,-13.0%,29.0%,-14.5%
CCN1C(=O)N[C@@H](c2cccs2)C(C(=O)OC)=C1C,.,.,-0.4,-6.9%,4.9%,.
COc1ccc(C2/C(=C(/O)c3ccccc3)C(=O)C(=O)N2CCO)cc1 (configuration not stated),5.5%,44.7µM*,-1.5,-24.0%,11.2%,7.5%
CC1(C)CC(=O)C2=C(C1)OC(N)=C(C#N)C21CCN(Cc2ccccc2)CC1,1.7%,28.2µM*,-5.4,-20.1%,67.5%,-36.0%
COc1ccc(-c2nn(-c3ccccc3)cc2C2NC(=O)NC(C)=C2C(=O)OC(C)C)cc1Cl (configuration not stated),.,?,.,-26.6%,18.8%,-17.8%
CC(=O)N1CCN(c2ccc(NC(=O)C(c3ccccc3)c3ccccc3)cc2)CC1,-8.6%,50.1µM*,1.3,?,-7.3%,-38.9%
COc1cc(/C=N/n2c(-c3cc(C)[nH]n3)n[nH]c2=S)cc(OC)c1OC,-6.3%,2.51µM*,-13.7,1.41µM*,-21.9%,-32.4%
Cc1cccc(NC(=O)CSc2nc(-c3ccccc3)cc(=O)[nH]2)c1C,.,12.6%[59 µM],.,-4.5%,23.4%,1.3%
O=C(Nc1c(O)c2ccccc2oc1=O)c1cccc(F)c1,.,-2.7%[59 µM],.,-2.7%,32.0%,-29.0%
O=C1Cc2cc(CCN3CCN(c4nsc5ccccc45)CC3)c(Cl)cc2N1,.,10.6µM*,.,.,.,?
CCc1cc2c(cc3c(=O)n(CC(=O)N4CCN(c5cccc(C)c5C)CC4)nc(CC)n32)s1,.,-6.2%[59 µM],.,-19.6%,8.9%,-14.7%
CCCNS(=O)(=O)c1ccc2nc(NC(=O)c3ccc(F)cc3)sc2c1,.,1.41µM*,.,50.1µM*,?,3.6%
O=C(CN1CCN(c2ccc(F)cc2)CC1)N(C1CCCC1)C1CCS(=O)(=O)C1 (configuration not stated),5.7%,-6.5%[2.33 µM],4.2,-13.0%,12.0%,6.4%
CCNc1nc(NCC)nc(C(=O)OCCO)n1,.,39.8µM*,0.6,35.5µM*,41.8%,25.1µM*
SMILES,L3MBTL1 inh,G9a block,PI5P4K alpha inh,JMJD2A Tudor inh,HP1b binding inh,BAZ2B inh
COc1ccccc1CN1CCCC2(CCN(C(=O)c3c(C)noc3C)CC2)C1,.,8.7%[12.7 µM],.,.,.,.
Cc1ccc(/C=C2\SC(=S)N(C(Cc3ccccc3)C(=O)O)C2=O)cc1 (configuration not stated),-0.8%,?,11.2,?,-14.4%,?
CC(=O)Nc1ccc(S(=O)(=O)NC2(C(F)(F)F)C(=O)Nc3c2c(=O)[nH]c(=O)n3-c2cccc(Cl)c2)cc1 (configuration not stated),.,-2.4%[59 µM],.,-10.1%,21.3%,?
Cc1c(Cl)cccc1NC(=S)NN,-12.4%,3.2%[59 µM],0.8,-21.8%,30.8%,-11.7%
Cc1ccc(S(=O)(=O)Nc2cc(C(F)(F)F)ccc2N2CCOCC2)c(C)c1,8.6%,50.1µM*,0.8,-8.0%,32.4%,8.3%
O=C(NCc1cccs1)c1cnc(Cl)c(Cl)c1,10.7%,30.1%,1.6,8.6%,36.1%,5.7%
N#Cc1c(NC(=O)CSc2ncc(-c3ccccc3)n2CC2CCCO2)sc2c1CCCC2 (configuration not stated),-3.1%,11.2µM*,.,?,-25.6%,?
CCOc1ccc(NC(=O)CSc2ncc(S(=O)(=O)c3ccc(F)c(C)c3)c(=O)[nH]2)cc1,.,-26.5%[59 µM],.,-19.3%,6.3%,-3.7%
COC(=O)c1cc2sc(C)cc2n1Cc1ccc(Br)cc1F,.,88.3%[59 µM],.,45.8%,66.1%,54.6%
O=C(NCC(c1cccs1)N1CCOCC1)c1ccccc1NS(=O)(=O)c1ccc(Cl)c([N+](=O)[O-])c1 (configuration not stated),0.0%,44.7µM*,-1.3,-32.4%,18.9%,-32.4%
Cc1nnc(NC(=O)CSc2cn(CCNC(=O)c3ccccc3)c3ccccc23)s1,-1.5%,28.2µM*,0.4,-15.5%,47.7%,-2.6%
CCOc1cc(/C=C2\C(=O)N(CCc3ccc(OC)c(OC)c3)C(C)=C2C(=O)OC)ccc1O,-4.0%,?,1.6,39.8µM*,?,50.1µM*
CCOc1ccc(-c2nc3c(c(SCC(=O)N4CCCCC4)n2)Cc2cccc(OC)c2O3)cc1,.,-2.1%[59 µM],.,-20.2%,17.0%,-35.3%
[O-]C1=N/[N+](=C/c2ccccc2)CC1,.,14.1µM*,-6.0,-9.8%,39.3%,-26.2%
O=c1cc(O)c2c(=O)n(-c3ccccc3)c3c(c2o1)CCCCCC3,-0.9%,9.5%[59 µM],-27.7,?,5.5%,50.1µM*
O=C1OC(Nc2nc3ccccc3s2)c2ccccc21 (configuration not stated),8.3%,50.1µM*,1.3,3.2%,52.2%,-11.9%
COc1ccc(C(c2c(O)ccc3ccccc23)N2CCOCC2)c(OC)c1 (configuration not stated),-12.3%,31.6µM*,-1.5,89.1µM*,-4.5%,-9.6%
Cn1c2c(c(=O)n(C)c1=O)C(CC(=O)Nc1ccccc1F)C(=O)N2 (configuration not stated),.,?,-1.1,-1.4%,14.0%,0.0%
O=C(CN1CCCCCC1)NCCc1ccc(F)cc1,-2.2%,8.91µM*,.,3.55µM*,?,50.1µM*
S=c1[nH]nc(-c2ccncc2)n1CC1CCCO1 (configuration not stated),-5.3%,?,3.2,44.7µM*,-10.2%,-8.0%
